Rows were chosen to be rich in hits. Some 3.5% of all compounds tested hit in one or more screens of this group.
GPR151 activ: human GPR151 activation | PathHunter beta-arrestin GPR151 cells, luminescence | activation, % at 11.2 µM | hit rate 1% among 650,000; in the data active = activation above about 4.9%;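 note: 0% = median of compound wells and 100% = cells with positive control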
FBW7 act: human FBW7 E3 ligase activation, primary screen; AlphaScreen FBW7–phospho-cyclin E peptide binding, activator screen; normalized activity (activation), % at 26.1 µM; hit rate 0.13% among 650,000; AID 1259310; in the data active = normalized activity above about 1.9%;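 note: purified mutant Fbw7 with reduced substrate affinity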
TEAD-YAP inh: TEAD-YAP interaction inhibition | HEK-TIYL cells, TEAD-Gal4/YAP UAS-luciferase luminescence | inhibition, % at 9.12 µM | hit rate 1.4% among 640,000; in the data active = inhibition above about 32%;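 note: 0% = median of test compound wells and 100% = reference inhibitor wells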
MITF inh: blocks human microphthalmia-associated transcription factor. AlphaScreen MITF homodimerization, bead proximity signal. hit rate 0.91% among 650,000. inhibition, % at 2.6 µM; in the data active = inhibition above about 50%;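 note: 0% = vehicle wells with protein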
The depositor's hits bear a star.

SMILES	GPR151 activ	FBW7 act	TEAD-YAP inh	MITF inh
CN(C)c1ccnc2sc(C(N)=O)c(N)c12	-1	0	53*	11
O=C1CCCN1CCCNc1nc(Nc2ccncc2)nc2c1ncn2-c1ccccc1	0	0	55*	-9
COc1cc(CNC2CCN(Cc3ccccc3)CC2)cc(OC)c1	0	0	10	6
CC(=O)N1CCN(Cc2ccc3c(c2)CN(C(=O)Cc2cccc(F)c2)CCO3)CC1	3	0	7	-3
COc1ccc(CC(=O)Nc2cc(C)on2)cc1	-1	0	4	18
Cc1ccc(N2C(=O)c3cccc4c(N)ccc(c34)C2=O)c2cccnc12	1	0	63*	7
Cc1ccnc(Nc2nc(-c3ccccn3)cs2)c1	-3	-2	73*	103*
CCC(=O)n1c(=O)oc2ccc(Cl)cc21	0	0	-10	-11
Cc1ccc(-n2nc(C)c3c(C)c(CCC(=O)NCC4CCCO4)c(C)nc32)cc1 (stereo unspecified)	-1	0	2	-4
Cc1noc(C)c1-c1nc(Nc2ccc(N3CCOCC3)cc2)c2ncn(Cc3ccc(C(F)(F)F)cc3)c2n1	-1	1	32*	9
CC(CC(=O)Nc1cc([N+](=O)[O-])ccc1Cl)c1ccccc1 (stereo unspecified)	-1	0	-12	2
COc1cc([N+](=O)[O-])cc(/C=N/NC(=O)c2ccccc2O)c1O	0	0	-13	79*
Oc1c(CN2CCN(c3cccc(C(F)(F)F)c3)CC2)cc(Cl)c2cccnc12	0	-1	16	7
Nc1nc(Nc2ccccc2F)nc2ccccc12	-5	0	57*	5
CSc1nc(N)c2c(n1)NC1=C(C(=O)CC(C)(C)C1)C2c1cccs1 (stereo unspecified)	0	0	49*	9
Cc1ccc(Nc2nc(C(=O)N3CCc4ccccc4C3)cs2)cc1	-1	0	-6	0
O=C1c2ccccc2C(=O)N1CCCCN(C(=O)c1ccc(S(=O)(=O)N2CCOCC2)cc1)c1ccc(Cl)cc1	-1	0	-5	2
O=C(O)c1ccoc1CSCc1occc1C(=O)O	0	-1	10	46
O=C(Cc1ccccc1)Nc1cnn(-c2cccc(C(=O)NC3CCc4ccccc43)c2)c1 (stereo unspecified)	0	0	-6	16
Cc1ncn(-c2ccc(Nc3cc(-c4cnn(CCc5ccccc5)c4-c4ccc(F)cc4)ccn3)cc2)n1	0	0	34*	24
CCCn1cc(-c2ccnc(Nc3ccc(-n4cnc(C)n4)cc3)c2)c(-c2ccc(F)cc2)n1	1	0	-7	29
Cc1ccc2nc(-c3ccc(N)cc3)oc2c1	-6	0	66*	4
O=C(NCc1cccnc1)C(=O)N/N=C/c1ccc(F)cc1	0	0	11	0
COc1c(C)cc(S(=O)(=O)NCC2CCCO2)c(C)c1C (stereo unspecified)	-1	0	10	0
c1ccc(-c2csc(Nc3nc4cc5c(cc4s3)OCO5)n2)nc1	-2	-2	90*	62*
SMILES	GPR151 activ	FBW7 act	TEAD-YAP inh	MITF inh
Oc1c(Cl)cc(Cl)c2cccnc12	-1	0	2	-4
CC1=CSC2=NC(=O)/C(=C/c3cc(C)n(-c4ccccc4F)c3C)C(=N)N12	0	0	52*	29
C=CCNC(=O)c1ccc(C)nc1NCc1cccnc1	0	1.9*	-3	17
Cc1cc(/C=C2\C(=O)NC(=O)N(Cc3ccco3)C2=O)c(C)n1C1CC1	-2	-1	-4	62*
c1ccc(OCCNc2nc(N3CCOCC3)nc3c2ncn3-c2ccccc2)cc1	0	0	-8	-2
Cc1ccc2sc(-c3ccc(NC(=O)/C=C/C(=O)O)cc3)nc2c1	-4	1	92*	10
Cc1cc(O)ccc1N/C=C/C(=O)c1ccccc1	-3	0	74*	-5
COc1ccccc1N=C1SCCN1C(=O)c1ccc([N+](=O)[O-])o1	-1	2.2*	4	3
O=C(Cn1ncc2c(=O)oc3ccccc3c21)Nc1cnc2ccccc2c1	-1	1	-4	17
Cc1cccc(-n2c(O)c(/C=N/NC(=O)c3ccccc3Cl)c3ccccc3c2=O)n1	-1	0	-3	3
CCOC(=O)c1ccc2ncc(C(=O)OCC)c(Nc3ccc(C)c(Cl)c3)c2c1	1	0	3	-15
CC(C)(C)c1ccc(-c2nc(-c3ccccc3)no2)cc1	1	0	77*	0
COc1ccccc1N1CCN(C2CCCN(Cc3ccncc3)C2)CC1 (stereo unspecified)	0	0	7	6
Fc1cnc(Nc2ccc(Cn3cccn3)cc2)nc1-c1cc(N2CCOCC2)cc(C(F)(F)F)c1	2	0	0	7
Cn1c(Nc2nc(NCCCN3CCCC3=O)c3ncn(-c4ccccc4)c3n2)nc2ccccc21	0	0	39*	6
Cc1ccc2nc(-c3cccc(Cl)c3)cn2c1	-8	0	77*	7
CC(=O)N1CCC(N2Cc3ccccc3OC(c3ccccc3)C2)CC1 (stereo unspecified)	-1	0	5	6
CC(=O)Nc1ccc(Nc2nc(-c3c(C)noc3C)nc3c2ncn3-c2ccsc2)cc1	-2	0	-3	10
Cc1cc(C)nc(SCc2nnc(SC(C)C)n2CCc2ccccc2)n1	1	0	3	5
CCOC(=O)c1[nH]c(/C=N/NC(=O)c2ccncc2)c(C(=O)OCC)c1C	0	0	60*	-15
CCOc1ccc(S(=O)(=O)N2CC(=O)Nc3ccccc32)cc1	2	0	42*	2
C=CCNC(=O)C1CCC(=O)N1C(C)C (stereo unspecified)	0	2.1*	-1	-7
Cc1ccc(/C(O)=C2/C(=O)C(=O)N(CCC(=O)O)C2c2ccccc2)cc1 (stereo unspecified)	-1	1	-6	16
C[C@H]1NC(=O)[C@H]2CN(Cc3ccccc3Cl)CCN2C1=O	0	0	-6	12
Cc1n[nH]c(=O)nc1N/N=C/c1ccc(O)cc1O	-6	-1	42*	97*
SMILES	GPR151 activ	FBW7 act	TEAD-YAP inh	MITF inh
COc1ccccc1C(=O)N1CCN(c2cccc(C)c2C)CC1	0	0	47*	-4
CN(C)CCNC(=O)c1cc2c(Cl)nc3ccccc3c2s1	-2	0	55*	18
CC(=O)C(C)n1c(=O)c2c(nc3n(-c4ccc(C)cc4)c(C)cn23)n(C)c1=O (stereo unspecified)	0	0	-1	13
C/C(=N\Nc1nc2ccccc2[nH]1)c1ccccc1Cl	0	0	14	12
COc1ccc(Nc2nc(C)cc(NCc3cccc(C(F)(F)F)c3)n2)cn1	1	1.9*	29	6
CCOC(=O)c1c(NC(=O)CSc2nnc(CNC(=O)c3ccccc3F)n2C2CCCCC2)sc2c1CCC2	-1	0	8	15
CC1=C(C#N)C(=O)NC(=O)/C1=C\c1ccc(-c2ccc(S(=O)(=O)O)cc2)o1	0	-1	-1	59*
CN(C)N1C(N)=C(C#N)C(c2ccccc2Cl)C2=C1CC(c1ccccc1)CC2=O (stereo unspecified)	-2	0	39*	-10
CC(=O)c1c(C)[nH]c(C(=O)N2CCN(c3cccc(Cl)c3)CC2)c1C	1	0	52*	8
CC(=O)Nc1ccc(Nc2nc(Nc3nc4ccccc4n3C)nc3c2ncn3-c2ccsc2)cc1	0	0	43*	7
O=[N+]([O-])c1ccc(N2N=C(c3ccccc3)CC2c2ccccc2)cc1 (stereo unspecified)	-1	0	-3	-1

Screening results (PubChem)
